Pol iota inh: DNA polymerase iota (human) inhibition; Q9UNA4; Pol iota fluorescent replication assay, 10 min; Potency, µM (doses to about 115 µM), inactives show top-dose activity, negative = inhibition, hits mostly inhibitors; 390,000 compounds, 1% hits; AID 588590
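Pol iota at 10 nM preincubated 15 min with compounds at room temperature; reaction started with fluorescent substrate, 50 nM final. Fluorescence read kinetically at 0 and 10 min; buffer-only wells as negative control.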
POLH inh: blocks human DNA polymerase eta activity; recombinant Pol eta, fluorescent DNA replication assay; Potency, µM (series often up to 114 µM), without a hit: at the top dose activity change, negative = inhibition, actives largely listed as inhibitors; 390,000 compounds, 1.2% hits; Q9Y253; note: % is set by controls: 0 for no effect and ±100 for the full control effect
Target sequence (Q9Y253 whole entry, looked up): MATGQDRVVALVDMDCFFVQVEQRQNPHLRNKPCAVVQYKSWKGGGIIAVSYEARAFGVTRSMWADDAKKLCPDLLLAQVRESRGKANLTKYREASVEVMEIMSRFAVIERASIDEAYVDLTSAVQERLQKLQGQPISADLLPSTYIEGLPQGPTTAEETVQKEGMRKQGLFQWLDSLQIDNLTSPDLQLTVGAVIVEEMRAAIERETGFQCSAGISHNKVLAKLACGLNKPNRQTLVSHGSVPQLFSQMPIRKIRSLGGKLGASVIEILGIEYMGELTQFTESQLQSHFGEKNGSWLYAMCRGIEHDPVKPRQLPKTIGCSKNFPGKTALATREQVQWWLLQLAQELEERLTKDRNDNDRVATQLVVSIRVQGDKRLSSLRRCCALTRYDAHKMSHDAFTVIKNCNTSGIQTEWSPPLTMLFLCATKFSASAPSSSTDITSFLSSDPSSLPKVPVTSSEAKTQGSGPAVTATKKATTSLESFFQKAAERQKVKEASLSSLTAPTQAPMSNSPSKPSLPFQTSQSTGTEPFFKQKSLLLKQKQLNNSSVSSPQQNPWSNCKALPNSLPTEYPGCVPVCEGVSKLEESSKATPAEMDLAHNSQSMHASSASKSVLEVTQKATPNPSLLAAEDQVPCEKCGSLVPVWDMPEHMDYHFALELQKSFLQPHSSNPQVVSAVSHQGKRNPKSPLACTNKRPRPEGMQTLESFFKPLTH
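Fluorescent replication assay: 50 nM final substrate added after a 15 min room-temperature compound preincubation with 10 nM enzyme. Signal taken at 0 min and again at 10 min.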
Pol kappa inh: DNA polymerase kappa (human) inhibition; purified Pol kappa, fluorescent DNA synthesis assay, 10 min; 400,000 compounds, 0.53% hits; Q9UBT6; Potency, µM (doses to about 107 µM), inactives show top-dose activity, negative = inhibition, actives largely listed as inhibitors; AID 588579; note: % is set by controls: 0 for no effect and ±100 for the full control effect
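Activity was followed as the change in fluorescence between reads at 0 and 10 min after starting the reaction with 50 nM substrate. Beforehand, 10 nM polymerase had been preincubated with compound for 15 min at room temperature.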
POLB inh: blocks human DNA polymerase beta activity. 340,000 compounds, 1.3% hits. Pol beta primer extension/strand displacement, fluorescence kinetic. Potency, µM (doses to about 114 µM), inactives show at the highest dose activity change, negative = inhibition, most hits filed as inhibitors. AID 485314. P06746; note: % is set by controls: 0 for no effect and ±100 for the full control effect
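Curves were derived by four-parameter Hill fits of normalized qHTS data. The kinetic fluorescent primer-extension read was taken at 0 and 10 min after 50 nM substrate, following a 15 min room-temperature preincubation of 10 nM enzyme with compounds.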
WRN helicase inh: WRN helicase (human) inhibition; Potency, µM (series often up to 114 µM), for inactives: at the highest dose activity change, negative = inhibition, most hits filed as inhibitors; 360,000 compounds, 0.46% hits; WRN helicase unwinding, fluorescent forked duplex, kinetic; AID 651768; Q14191; note: % is set by controls: 0 for no effect and ±100 for the full control effect; nearly all actives have a fitted effect of over 55% in size
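Primary qHTS, 1536-well format. 20 nM WRN + compound, 15 min RT; start with 100 nM forked fluorophore/quencher duplex, 2 mM ATP (final); kinetic read ex 525/em 598 nm.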
Active calls of the source: *; i = inactive; ? = inconclusive; . = no result shown; [ ] = remark or other dose. A selection: hits, their analogues and other compounds. The true share with any hit is near 2.3%. Calls come from the whole dose curve; as a rule, active = well fitted curve in the direction sought with a large enough effect; inconclusive = small, poorly fitted or top-dose-only effect, or another doubt; inactive = no such curve, though single readings can be large; an effect the other way counts as inactive or inconclusive. Potency is the fitted concentration of half-maximal effect.

SMILES	Pol iota inh	POLH inh	Pol kappa inh	POLB inh	WRN helicase inh
CS(=O)(=O)N1N=C(c2ccco2)CC1c1ccccc1 (stereo unspecified)	18%	-22%	11%	-3%	9%
COc1cc(/C=C2\C(=O)NN(c3ccc(C)cc3)C2=O)cc([N+](=O)[O-])c1O	-11%	22µM*	-26%	?	?
Cc1c(C(=O)O)cccc1-c1ccc(/C=C2\SC(=O)NC2=O)o1	?	22µM*	?	7%	-4%[11.6 µM]
CCOC(=O)c1c(S(=O)(=O)NCC(=O)Nc2ccc(F)cc2F)c(C)n(C)c1C	4%	-3%	-10%	-1%	-7%
COc1cccc(NC(=O)/C(C#N)=C\c2cn(Cc3ccc(C)cc3)c3ccccc23)c1	29%	-13%	7%	1%	.
CCOc1ccc(CCNC(=O)c2nc(-c3cccc(F)c3)n3c2CCCCC3)cc1OCC	?	-21%	89µM*	4%	.
COc1cc2c(cc1OC)C(COc1ccc(F)cc1)N(C(=O)c1ccc(S(=O)(=O)N3CCCC3)cc1)CC2 (stereo unspecified)	9%	-3%	-6%[60.1 µM]	4%	.
CCOc1cc(/C=C2\C(=O)N(c3nc(-c4ccc(Br)cc4)cs3)N=C2c2ccccc2)ccc1O	?	10µM*	79µM*	10µM*	-35%
CCOc1ccc(/C=C\c2nc(O)c([N+](=O)[O-])c(=O)[nH]2)cc1OCC	-19%	-11%	-1%	0%	-10%[57.1 µM]
N#Cc1c(NC(=S)NC(=O)Cc2cccs2)sc2c1CCCCC2	-14%	-6%	?	45µM*	-12%
O=C(Nc1ccccc1C(F)(F)F)NC1(C(=O)N2CCOCC2)CCCCC1	14µM*	?	50µM*	.	?
CCOC(=O)c1ccc(NC(=O)c2ccc(=O)n(Cc3cccc(C)c3)c2)cc1	17%	-19%	-4%[60.1 µM]	5%	.
COc1ccc(CNC(=O)Cn2nc(-c3ccc4c(c3)OCCO4)ccc2=O)cc1	63µM*	-5%	-8%	12%	-20%
Cc1cc(-c2nc3ncccc3o2)ccc1NC(=O)c1ccc([N+](=O)[O-])o1	3.5µM*	50µM*	-11%	.	-36%
O=C(O)CNS(=O)(=O)Cc1ccccc1	14%	-16%	0%	15%	4%
CC(=O)N(CCP(=O)(c1ccccc1)c1ccccc1)Cc1ccco1	-6%	-13%	-4%	-15%	-17%
CCCCNC(=O)NS(=O)(=O)c1ccc(C(=O)O)cc1	.	.	11%[60.1 µM]	.	.
CC(=O)Nc1ccc(SCC(=O)Nc2sccc2C#N)cc1	79%	-15%	-10%	-9%	-5%
COc1ccc([C@]23Cc4c(ccc5ccccc45)C(O2)C2=C(CCCC2=O)O3)cc1	.	.	.	-2%[22.9 µM]	.
Cc1cc(C(C)(C)C)c(O)c(C(C)(C)C)c1	30%	-16%	0%[60.1 µM]	?	3%
O=C(Nc1ccccc1C(F)(F)F)c1noc2c1CCCCC2	0%	-7%	-6%	13%	.
COc1ccc(NS(=O)(=O)c2cccc(C(=O)N/N=C(/C)c3ccc(-n4ccnc4)cc3)c2)cc1	40µM*	-14%	-13%	.	?
O=C(/C=C/c1ccc(Br)o1)NCc1ccccc1	?	-8%	?	0.71µM*	-15%[57.1 µM]
O=C(Cn1cnc2scc(-c3ccccc3)c2c1=O)NCc1ccco1	56µM*	22µM*	?	28µM*	-19%
Cc1cccc(C2C3=C(Nc4[nH]n(-c5ccccc5)c(=O)c42)c2ccccc2C3=O)c1 (stereo unspecified)	?	13µM*	?	?	-5%[11.6 µM]
SMILES	Pol iota inh	POLH inh	Pol kappa inh	POLB inh	WRN helicase inh
NC(=O)N/N=C/c1cccc(OCc2ccc(F)cc2)c1	60%	-20%	7%	-25%	-14%[57.1 µM]
CCOc1ccc(-c2csc(/C(C#N)=C\c3ccc(O)c([N+](=O)[O-])c3)n2)cc1	?	22µM*	3%	28µM*	?
CC(NC(=O)COC(=O)c1ccc([N+](=O)[O-])s1)c1ccccc1 (stereo unspecified)	?	?	-25%	16µM*	-7%
CC(C)C(C)NC(=O)CSc1nc2scc(-c3ccco3)c2c(=O)n1-c1ccccc1 (stereo unspecified)	?	?	-19%	-4%	-10%
CC(=O)Nc1ccc(S(=O)(=O)Nc2cc(-c3ccccc3)nn2C)cc1	84%	-9%	-13%	-3%	-4%
COC(=O)Cc1cn(-c2ncc(C(F)(F)F)cc2Cl)c2ccccc12	3%	-5%	-16%	-8%	-2%
COc1cc(/C=C2/C(=N)N3C(=NC2=O)SN=C3S(=O)(=O)C(C)C)ccc1OC(=O)c1ccco1	?	79µM*	-14%	1%	-21%
O=C(Nc1ccc(Cl)cc1)OCCN1CCN(Cc2ccccc2)CCC1=O	.	.	-5%[60.1 µM]	.	.
CSc1nc(=S)cc(C)[nH]1	?	-2%	6%	2%	40µM*
COc1cc(CNc2ccc(O)cc2)cc(Br)c1OCc1ccccc1	16µM*	?	-15%	-1%	-20%[11.6 µM]
O=C(O)c1cc(NS(=O)(=O)c2ccc(N3CCOCC3)c([N+](=O)[O-])c2)cc(C(=O)O)c1	7%	4%	-7%	-2%	-18%
Nc1ccc(/C=C/c2ccnc3ccccc23)cc1	16%	.	3%	.	.
O=C(C[n+]1ccncc1)c1ccc(Br)cc1	15%	.	-5%	.	.
COc1cc(SC#N)ccc1N=Cc1c(C)[nH]n(-c2cccc3ccccc23)c1=O	13µM*	-15%	-11%	9%	?
CC(=O)N1CCOc2ccc(S(=O)(=O)NCc3ccc(F)cc3)cc21	71µM*	56µM*	-42%	100µM*	-5%[11.6 µM]
O=C(N/N=C/c1ccc(O)c(Br)c1)c1cc2c(ccc3ccccc32)o1	1%	6%	-15%	0%	-4%
CN(C)c1cc2c3ccccc3ccc2c2ccccc12	14%	.	-3%	.	.
CC1CCN(CCCCOc2ccccc2[N+](=O)[O-])CC1	79µM*	-6%	-9%	24%	-8%[57.1 µM]
Cc1cccc(N(C)c2nc3ccccc3c3nnc(C)n23)c1	40%	-17%	3%	1%	.
CC[C@H](C)[C@@H]1NC(=O)[C@H](Cc2ccc(O)cc2)NC(=O)[C@@H](N)CSSC[C@@H](C(=O)N2CCC[C@H]2C(=O)N[C@@H](CC(C)C)C(=O)NCC(N)=O)NC(=O)[C@H](CC(N)=O)NC(=O)[C@H](CCC(N)=O)NC1=O	.	.	-10%[12 µM]	.	.
COc1ccccc1N1CSC2=C(C#N)C(c3ccc(SC)cc3)CC(=O)N2C1 (stereo unspecified)	?	45µM*	?	25µM*	-24%
COc1cc(-c2cc(NC=O)c3ncc(-c4ccc(F)cc4)n3c2)cc(OC)c1OC	.	.	.	.	56µM*
CCOC(=O)c1sc(NC(C)=O)nc1C	37%	-8%	-4%	-19%	-1%[57.1 µM]
CCN(c1cc(C)cc(C)c1)S(=O)(=O)c1nnc(NC(=O)c2cccs2)s1	25%	89µM*	-16%	-28%	.
CCOc1ccc(NC(=O)CN(C)C(=O)c2csc3c2CCCC3)cc1OCC	21%	-10%	-7%	.	-14%

Assay outcomes deposited in PubChem by National Center for Advancing Translational Sciences (NCATS).
